Assay outcomes (PubChem BioAssay)
This is a sample that favours compounds with a hit; in the whole collection about 6.6% have one here.
Mdm2 MdmX PPI – inhibitors of human Mdm2-MdmX association, primary screen, cell-based, luminescence, split luciferase, SaOS-2, uHTS; SaOS-2 split-luciferase Mdm2/MdmX complementation; actives 3% (n = 330,000); Protein Mdm4 (Homo sapiens) + E3 ubiquitin-protein ligase Mdm2 (Homo sapiens), …; inhibition, % at 8 µM; AID 485346, 2010;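 active means inhibition of at least 50% at 8 µM in the primary screen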
Gli-Sufu block – Gli-Sufu pathway antagonists, primary screen, luciferase luminescence, Sufu-KO-LIGHT cells, uHTS; Sufu-KO-LIGHT fibroblasts, Gli luciferase reporter luminescence; inhibition, % at 5 µM; actives 0.74% (n = 340,000);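 active means inhibition above about 55%, limit read from the data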;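 further: 0% = DMSO-treated cells and 100% = wells with medium but no cells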
CSC inhib – cancer stem cell viability inhibitors, primary screen, luminescence; cancer stem cell-like cells viability; inhibition, % at 7.5 µM; actives 1.1% (n = 300,000); AID 2717, 2010; in the data active means inhibition above about 75%; tested in HMLE shEcad cells
Beta cell apopt – inhibitors of cytokine-induced beta cell apoptosis, primary screen, luminescence; actives 0.8% (n = 300,000); INS-1E cytokine-induced death, ATP luminescence, 48 h; percent of positive-control rescue, neutral wells zero; AID 435005, 2010; protection from apoptosis, % (no concentration beside the values);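 active means Every replicate reaches about 75%, or at least half do and their mean reaches it too, limit read from the data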;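 further: 0% = cytokine-treated negative control wells and 100% = positive control rescue; higher means more ATP so stronger rescue from cytokine killing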
NR3A LBD binder – binders of NR3A ligand-binding domain, primary screen, biophysical, differential scanning fluorimetry, uHTS; Glutamate receptor ionotropic, NMDA 3A (GRIN3A) ligand-binding domain; NR3A LBD differential scanning fluorimetry, Tm shift; 0% = protein alone, 100% = glycine-bound protein; Tm shift relative to glycine control, % at 25 µM; actives 2.5% (n = 340,000); AID 1259313, 2017;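 active means melting temperature shift of at least 10% of the positive control shift, at one fixed dose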
MPTP block – mitochondrial permeability transition pore inhibitors, primary screen, biochemical, isolated mouse mitochondria, absorbance; Ca2+ swelling absorbance, 30 min; inhibition, % at 10 µM; actives 1.4% (n = 360,000); AID 602449, 2012;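 active means inhibition of 50% or more, scaled per plate between neutral and stimulator controls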;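 further: 0% = DMSO wells given calcium and 100% = 1 mM EGTA wells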
Mdm2-MdmX conf – Mdm2-MdmX complex disruptors, retested hits, confirmation, luminescence, single concentration | Mdm2-MdmX binding, luminescent assay | AID 489028, 2010 | inhibition, % at 8 µM | shares compounds with Mdm2 MdmX PPI | actives 55% (n = 10,000); in the data active means inhibition above about 40%
Full FLuc ctr – full-length luciferase signal inhibition, confirmation, counter-screen for Mdm2/MdmX interaction inhibitor project, cell-based, single concentration, SaOS-2. actives 77% (n = 6,200). AID 504607, 2011. SaOS-2 full-length luciferase counterscreen, luminescence. shares compounds with Mdm2 MdmX PPI. inhibition, % at 8 µM;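 active means mean inhibition at 8 µM reaching about 37%, which flags the compound as non-specific, limit read from the data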;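 further: p53-null SaOS-2 cells with luciferase driven by a doxycycline-inducible promoter; compound on cells about two nights before reading with doxycycline added after day one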
Numbers without * were called inactive.

What do the screens show for `C=C1C(=O)C=C[C@]2(C)C[C@@H]3OC(=O)[C@](C)(O)[C@H]3C[C@@H]12`?
Mdm2 MdmX PPI: 73.4*; Gli-Sufu block: 16.5; CSC inhib: inconclusive; NR3A LBD binder: 9.9; MPTP block: 0.1; Mdm2-MdmX conf: 47.4*; Full FLuc ctr: 25.4

How did CCOc1ccccc1NC(=O)c1ccc(C(=O)Nc2ccccc2OCC)nc1 do in these assays?
Mdm2 MdmX PPI: 90.7*; Gli-Sufu block: 4.4; CSC inhib: -8.7; Beta cell apopt: 1.1; NR3A LBD binder: -0.9; MPTP block: 0.8; Mdm2-MdmX conf: 9.8

What do the screens show for `CCCn1ncc(CN2CCC(C(=O)Nc3cccc(-c4cccc(F)c4)c3)CC2)c1C`?
Mdm2 MdmX PPI: 86.9*; Gli-Sufu block: 34.3; CSC inhib: 0.3; NR3A LBD binder: 0.1; MPTP block: 0.1; Mdm2-MdmX conf: 46.2*; Full FLuc ctr: 71.1*

Results for O=C(Nc1ccccc1)OCCN1CCN(Cc2ccccc2)CCC1=O ?
Mdm2 MdmX PPI: -27.0; Gli-Sufu block: -2.5; CSC inhib: -15.7; Beta cell apopt: 5.1; NR3A LBD binder: -1.8; MPTP block: -1.4

Results for CC(O)CC(=O)OC[C@]12CC[C@H]3[C@@](C)(CC[C@H]4C(C)(C)CCC[C@]34C)[C@@H]1CC(C1=CC(=O)OC1O)O2 (stereo not given in full) ?
MPTP block: 0.9

Results for COc1cc(OC)c(OC)cc1/C=N/Nc1ncnc2c1[nH]c1ccccc12 ?
Mdm2 MdmX PPI: 83.8*; Gli-Sufu block: 1.9; CSC inhib: 25.5; Beta cell apopt: 12.3; NR3A LBD binder: 0.2; MPTP block: 1.8; Mdm2-MdmX conf: 55.4*; Full FLuc ctr: 12.2

Results for CCOc1ccc2[nH]c3c(NCCc4ccc(OC)c(OC)c4)ncnc3c2c1 ?
Mdm2 MdmX PPI: 30.0; Gli-Sufu block: 14.6; CSC inhib: 6.0; NR3A LBD binder: 6.5; MPTP block: 39.9

Results for COc1ccc(CCNC(=O)c2cc(-c3ccccc3)c(N3CCOCC3)s2)cc1OC ?
Mdm2 MdmX PPI: 24.3; Gli-Sufu block: -11.3; CSC inhib: 36.1; Beta cell apopt: -9.6; NR3A LBD binder: -6.4; MPTP block: 2.8

How did O=c1oc(Nc2cccc(F)c2)nc2ccccc12 do in these assays?
Mdm2 MdmX PPI: -19.1; Gli-Sufu block: -12.4; CSC inhib: -1.7; Beta cell apopt: -2.5; NR3A LBD binder: -0.5; MPTP block: -3.6

What do the screens show for `Oc1ccccc1-c1nc(NCc2ccccc2)c2ccccc2n1`?
Mdm2 MdmX PPI: 56.0*; Gli-Sufu block: 2.5; CSC inhib: 29.4; Beta cell apopt: -5.0; NR3A LBD binder: 16.3*; MPTP block: 2.4; Mdm2-MdmX conf: 32.9

How did CN(C)CCC(Oc1ccccc1OCc1ccccc1)c1ccccc1 (stereo not given) do in these assays?
Mdm2 MdmX PPI: 34.2; Gli-Sufu block: 7.4; CSC inhib: -18.3; Beta cell apopt: -11.1; NR3A LBD binder: -1.2; MPTP block: 0.5

What do the screens show for `CC(C(=O)NC1CCCCC1)N(Cc1ccccc1)C(=O)c1snc(C(N)=O)c1N` (stereo not given)?
Mdm2 MdmX PPI: -13.3; Gli-Sufu block: -6.8; CSC inhib: -0.7; Beta cell apopt: -3.9; NR3A LBD binder: -4.4; MPTP block: -0.9
